# Assay outcomes deposited in PubChem by National Center for Advancing Translational Sciences (NCATS).
# IL-1B inflam inh – qHTS for Inhibitors of Inflammasome Signaling: IL-1-beta AlphaLISA Primary Screen; THP-1 LPS/ATP IL-1B secretion, AlphaLISA, 16 h; stronger effect = lower value; activity change, % at 57.5 µM; 360,000 compounds, 4.7% hits; AID 743279, 2014; in the data active = activity change below about -50%; inconclusive = mostly about -30% to -49%
#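 THP-1 cells pretreated 1 hr with compounds (up to 57.5 uM final), then stimulated with LPS (250 ng/mL final) plus ATP (1.25 mM final); secreted IL-1B measured by AlphaLISA after 16 hr, decreased signal indicating inhibition.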
# TDP1 cell noCPT – qHTS for Inhibitors of human tyrosyl-DNA phosphodiesterase 1 (TDP1): qHTS in cells in absence of CPT; AID 686978, 2013; 420,000 compounds, 15% hits; DT40 Tdp1-/- hTDP1 cells, no CPT, ATP luminescence, 48 h; Potency, µM (doses to about 46.2 µM), most hits filed as inhibitors; also: nearly all actives have a fitted effect of over 55% in size
#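 No-CPT arm: Tdp1-/-;hTDP1 DT40 cells (400/well) plus compounds, incubated ≥48 hr at 37 °C. Readout CellTiter-Glo luminescence.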
# HT1080 IDH1KD tx – qHTS for induction of synthetic lethality in tumor cells producing 2HG: qHTS for the HT-1080-IDH1KD cell line; HT-1080 IDH1 knockdown viability, ATP luminescence, 48 h; Potency, µM (top dose mostly 46.1 µM), most hits filed as cytotoxic; 360,000 compounds, 2% hits; AID 686971, 2013
#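 Viability of IDH1-knockdown HT-1080 fibrosarcoma cells was assessed by CellTiter-Glo after 48 h at 37 °C with titrated compound; concentration-effect curves were classified by fit quality and response size.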
# HT1080-NT tox – qHTS for induction of synthetic lethality in tumor cells producing 2HG: qHTS for the HT-1080-NT fibrosarcoma cell line; HT-1080-NT fibrosarcoma viability, CellTiter-Glo ATP luminescence, 48 h; 360,000 compounds, 1.6% hits; Potency, µM (highest dose often 46.1 µM), actives largely listed as cytotoxic; AID 686970, 2013;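 also: NT is the 2HG producing partner of a matched IDH1 knockdown line; nearly all actives have a fitted effect of over 55% in size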
#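 Read-out is CellTiter-Glo luminescence after 10 minutes at room temperature, following 48 hours' compound treatment of HT-1080-NT cells (750 cells/well, RPMI, 5% FBS, 37 degrees C).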
# DT40 TDP1 CPT – qHTS for Inhibitors of human tyrosyl-DNA phosphodiesterase 1 (TDP1): qHTS in cells in presence of CPT. Potency, µM (highest dose often 46.2 µM), hits mostly inhibitors. chicken DT40 Tdp1-/-;hTDP1 cells + 20 nM CPT, ATP luminescence, 48 h. 420,000 compounds, 12% hits; also: nearly all actives have a fitted effect of over 55% in size
#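 Chicken DT40 Tdp1-/- cells complemented with human TDP1, 400 cells/well, exposed to compounds plus 20 nM camptothecin for at least 48 h at 37 C; viability read as ATP content by CellTiter-Glo luminescence.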
# A number is an active result; - = inactive; ? = inconclusive; . = no result shown; [ ] = dose if it differs, or a comment. Shown are actives, neighbours in structure and some others; about 19% of the full set was active somewhere. Unless noted, calls follow the shape of the dose curve; as a rule, active = well fitted curve in the direction sought with a large enough effect; inconclusive = small, poorly fitted or top-dose-only effect, or another doubt; inactive = no such curve, though single readings can be large; an effect the other way counts as inactive or inconclusive.
SMILES,IL-1B inflam inh,TDP1 cell noCPT,HT1080 IDH1KD tx,HT1080-NT tox,DT40 TDP1 CPT
Cc1ccc(NC2=C(Cl)C(=O)OC2OC(=O)c2ccco2)c(C)c1 (stereo unspecified),-,-,-,-,?
CC1(C)OC(=O)C2=C(C[C@@H](C3CCCCC3)O[C@@H]2c2ccc(F)cc2)O1,-,?,-,-,?
Cc1ccc(CNC(=O)Cc2ccc(-n3cccc3)cc2)cc1,-,0.82µM,4.61µM,?,1.3µM
CCS(=O)(=O)c1ccccc1C(=O)N(Cc1cccnc1)c1nc2cc(C)c(C)cc2s1,.,23µM,.,.,?
CCCCc1ncc(/C=C(\Cc2cccs2)C(=O)O)n1Cc1ccc(C(=O)O)cc1,.,-,.,.,-
COc1cc(NC(=O)CSc2nc(C3CC3)nc3ccccc23)cc(OC)c1,-,?,?,13µM,-
C/C=C/C1=CC(=O)C[C@H](c2ccc(OC)c(OC)c2)C1,-97,?,-,-,?
C=CCOc1ccccc1CN1CCN(CCc2ccccc2)C(CCO)C1 (stereo unspecified),-,?,-,-,-
COc1ccccc1/C=C/C(=O)N1CCc2cc(OC)c(OC)cc2C1C (stereo unspecified),-70,?,?,?,?
O=C(NCc1ccco1)C1Cc2c(-c3cccc(F)c3)ccnc2O1 (stereo unspecified),-,1.3µM,0.73µM,?,0.82µM
COc1cccc(-c2cc(C(=O)N/N=C/c3cccc(OC)c3OC)c3ccccc3n2)c1,-,4.6µM,-,-,21µM
CN(C)c1ccc(/C=C/c2cc[n+](C)c3ccc4ccccc4c23)cc1,.,?,.,.,0.0891µM
COc1ccc(-c2oc3ccc(N4CCOCC4)cc3c2C#Cc2ccc(N)cc2)cc1,-,6.51µM,23.1µM,16.4µM,7.31µM
Cc1cc2oc(C(=O)Nc3ccc(S(=O)(=O)N(C)c4ccccc4)cc3)cc(=O)c2cc1C,.,-,.,.,-
CCOC(=O)c1cnn(-c2ccccc2)c1-n1cccc1C(=O)C(=O)Nc1ccc(OC)cc1,-,?,-,-,?
CCCc1nnc(NC(=O)CCC(=O)NCc2ccccc2)s1,-,-,-,-,-
C/C(=N\NC(=O)CNC(=O)C(c1ccccc1)c1ccccc1)c1ccc(C(C)(C)C)cc1,-,16µM,?,?,16µM
CCC1=NN(C(=O)CCc2ccccc2)C(O)(C(F)(F)F)C1 (stereo unspecified),-,-,?,-,-
COc1ccc(C)cc1NC(=O)CCn1nc(C)cc1C,.,?,.,.,-
COc1cc(CC(=O)OCC(=O)c2c[nH]c3ccccc23)cc(OC)c1OC,-,?,-,-[9.24 µM],?
CCN1CCN(c2ccc(S(=O)(=O)N3CCOCC3)cc2NC(=O)CCC(C)C)CC1,-,-,-,-,-
C#CCOc1ccc(C2C3=C(COC3=O)Nc3cc4c(cc32)OCO4)cc1OC (stereo unspecified),-,1µM,0.092µM,0.046µM,0.82µM
COc1cccc(N2CC(C(=O)Nc3nnc(SCc4cccnc4)s3)CC2=O)c1 (stereo unspecified),-,?,-,-,-
CN(C)c1ncc2nc(-c3ccccc3)c(=O)n(C3CC3)c2n1,.,?,.,.,-
CCn1nc(C)c(CNC(=O)C2CCC(=O)N(CCc3ccc(Cl)cc3)C2)c1C (stereo unspecified),-,-,-,-,-
SMILES,IL-1B inflam inh,TDP1 cell noCPT,HT1080 IDH1KD tx,HT1080-NT tox,DT40 TDP1 CPT
O=C(N/N=C/c1cn(-c2ccccc2)nc1-c1cc2ccccc2o1)c1c[nH]c2ccccc12,-60,4.6µM,-,-,?
Cc1ccsc1CN(C(=O)COc1ccc(Cl)cc1)C1CCS(=O)(=O)C1 (stereo unspecified),.,-,.,.,?
COc1cc(C)c(S(=O)(=O)Nc2cccc(-c3ccc(N4CCCC4)nn3)c2)cc1C,.,-,.,.,?
C/C(CC(=O)Nc1cccc(Cl)c1Cl)=N\NC(=O)c1ccccc1C,-,-,-,-,-
CCc1nc2ccc(C(=O)NCc3cccs3)cn2c1N(CC)Cc1cccc(Br)c1,-54,12µM,?,?,21µM
COC(=O)c1ccccc1NC(=O)CCc1c(C)nc2c(c(C)nn2-c2ccccc2)c1C,.,-,.,.,-
C#CCOCCOCCOCCNc1nc(N2CCN(C(=O)[C@H](CCCCN)n3cc([C@@H](N)CC(C)C)nn3)CC2)nc(N2CCN(C(=O)[C@H](CCCCN)n3cc([C@@H](N)CC(C)C)nn3)CC2)n1,-,-,-,-,-
COc1cc(CCNC(=O)c2cnn3ccccc23)cc(OC)c1OC,-,?,?,?,?
COc1cn(CC(=O)Nc2ccc(F)cc2)c(CN2CCCCC2)cc1=O,.,-,.,.,-
Cc1cccc(N(C)C(=O)c2cc3cc4ccc(C)cc4nc3o2)c1,-,18µM,13µM,?,12µM
CN(C)c1ccnc2sc3c(=O)n(-c4ccccc4)cnc3c12,-,-,-,-,?
CCC(C)NC(=O)CSc1nc2c(sc3ccccc32)c(=O)n1CCc1ccc(OC)c(OC)c1 (stereo unspecified),.,-,.,.,-
COc1cc(C2C(C#N)=C(N)OC3=C2C(=O)CC(C)(C)C3)cc([N+](=O)[O-])c1O (stereo unspecified),-,-,-,-,-
COc1ccc(CNC(=O)C(Cc2ccccc2)NS(=O)(=O)c2ccc3c(c2)CCN3C(C)=O)cc1 (stereo unspecified),.,-,.,.,-
O=S(=O)(c1cc(Cl)cc(Cl)c1)N1CCN(c2nc(-c3cccs3)nc3ccccc23)CC1,.,?,.,.,-
CCOC(=O)[C@]12CCCC=C1N(Cc1cccc3ccccc13)C(=O)[C@H](CC(=O)NCc1cccs1)C2,-,23µM,?,?,?
CC(C)CNc1nc(Oc2ccc(OCC(N)=O)nn2)nc(N2CCOCC2)n1,.,-,.,.,-
COc1cc2c(cc1OC)C(c1cccs1)N(C(=O)c1cccnc1)CC2 (stereo unspecified),-,2.9µM,?,-,4.6µM
Cc1nc(-c2ccc(NC(=O)C3CC3)cc2)cs1,-,18µM,-,-,23µM
COc1ccc(-n2c(SCC(=O)O)nc3sc4c(c3c2=O)CCCC4)cc1,-,-,-,-,-
CCOc1ccc(-c2nnc3sc(COc4ccccc4)nn23)cc1,-,?,-,-,?
Cc1ccc(NC(=O)C(CC(C)C)NS(=O)(=O)c2ccc3c(c2)oc(=O)n3C)c(C)c1 (stereo unspecified),.,-,.,.,-
C[C@H]1CN([C@@H](C)CO)S(=O)(=O)c2ccc(C#Cc3cccnc3)cc2O[C@@H]1CN(C)C(=O)Nc1ccc2c(c1)OCO2,-,23µM,-,-,?
COc1ccc(NC(=O)C2(C)CCN2CC2CCCCC2)cc1OC (stereo unspecified),-,14.6µM,-,-,?
COc1ccc(C(CC(=O)N2CCCC2)c2c(OC)cc(OC)c3c(-c4ccccc4)cc(=O)oc23)cc1 (stereo unspecified),-,16µM,-,-,?
COc1ccc(/C=C/C(=O)c2ccc3c(c2)OCCO3)cc1[N+](=O)[O-],-55,15µM,-,-,?
CCCCNc1nc2c(S(=O)(=O)c3ccc(Br)cc3)nnn2c2ccsc12,.,-,.,.,-
